The list is not random: actives were taken first. Their share in the collection is about 19%.
IL-1B inflam inh – blocks inflammasome-driven IL-1 beta release | THP-1 LPS/ATP IL-1B secretion, AlphaLISA, 16 h; active compounds read low | activity change, % at 57.5 µM | 360,000 compounds, 4.7% hits; in the data active = activity change below about -50%; inconclusive = mostly about -30% to -49%
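THP-1 cells pretreated 1 hr with compounds (up to 57.5 uM final), then stimulated with LPS (250 ng/mL final) plus ATP (1.25 mM final); secreted IL-1B measured by AlphaLISA after 16 hr, decreased signal indicating inhibition.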
Giardia kill – Giardia lamblia killing; 340,000 compounds, 0.15% hits; activity change, % at 7.66 µM, hits read low; AID 540267; Giardia lamblia trophozoite viability; in the data active = activity change below about -80%; inconclusive = between about -30% and that limit;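 note: parasites exposed to compound for two days anaerobically before the ATP read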
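Trophozoite viability was measured as ATP-dependent luminescence, read 15-30 min after reagent addition. Before that, parasites at 100 cells/well were exposed to compounds for 48 h, anaerobically, at 37 deg C.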
TDP1 inh – inhibitors of human tyrosyl-DNA phosphodiesterase TDP1; Potency, µM (series often up to 130 µM), usual class: inhibitors; Q9NUW8; recombinant TDP1, AlphaScreen DNA substrate cleavage; 350,000 compounds, 0.28% hits; note: nearly all actives have a fitted effect of over 40% in size
Target sequence (Q9NUW8 whole entry, looked up): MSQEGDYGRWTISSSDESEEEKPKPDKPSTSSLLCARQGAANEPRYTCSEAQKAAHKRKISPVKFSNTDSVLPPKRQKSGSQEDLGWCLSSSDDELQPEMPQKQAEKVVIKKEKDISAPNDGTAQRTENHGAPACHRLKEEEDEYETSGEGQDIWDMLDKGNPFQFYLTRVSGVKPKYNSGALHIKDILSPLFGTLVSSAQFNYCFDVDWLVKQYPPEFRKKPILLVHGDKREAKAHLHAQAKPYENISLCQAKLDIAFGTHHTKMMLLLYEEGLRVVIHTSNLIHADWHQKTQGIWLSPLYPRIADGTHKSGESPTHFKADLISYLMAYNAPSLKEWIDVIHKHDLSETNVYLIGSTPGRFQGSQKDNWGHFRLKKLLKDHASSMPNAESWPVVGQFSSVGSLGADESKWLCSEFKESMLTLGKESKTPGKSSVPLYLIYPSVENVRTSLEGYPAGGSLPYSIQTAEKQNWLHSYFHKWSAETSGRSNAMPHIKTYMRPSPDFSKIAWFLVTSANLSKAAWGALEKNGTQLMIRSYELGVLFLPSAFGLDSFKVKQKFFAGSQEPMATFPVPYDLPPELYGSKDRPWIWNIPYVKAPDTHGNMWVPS
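Here, a 5' biotin and 3' phosphotyrosine-FITC DNA oligonucleotide reports Tdp1 activity: intact substrate bridges AlphaScreen beads, while cleavage leaves a 3' phosphate and drops signal. All incubations at room temperature.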
DT40 TDP1 no CPT – qHTS for Inhibitors of human tyrosyl-DNA phosphodiesterase 1 (TDP1): qHTS in cells in absence of CPT | DT40 Tdp1-/- hTDP1 cells, no CPT, ATP luminescence, 48 h | 420,000 compounds, 15% hits | Potency, µM (highest dose often 46.2 µM), usual class: inhibitors; note: nearly all actives have a fitted effect of over 55% in size
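Cells were dispensed at 400 per well, compounds added by pin tool, plates incubated ≥48 hr at 37 °C, then CellTiter-Glo added for 30 min at room temperature before luminescence reading. Line: DT40 Tdp1-/- complemented with hTDP1; camptothecin omitted.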
DT40 TDP1 CPT – growth inhibition of DT40 Tdp1-/-;hTDP1 cells with camptothecin (screen for TDP1 inhibitors); chicken DT40 Tdp1-/-;hTDP1 cells + 20 nM CPT, ATP luminescence, 48 h; Potency, µM (doses to about 46.2 µM), usual class: inhibitors; 420,000 compounds, 12% hits; note: nearly all actives have a fitted effect of over 55% in size
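Cell growth measured by CellTiter-Glo luminescence after a minimum 48 h, 37 C compound exposure with 20 nM CPT in Tdp1-knockout DT40 cells stably expressing hTDP1, seeded 400/well; qHTS titration format.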
ELG1 repair inh – inhibitors of ELG1-dependent DNA repair in HEK293T cells; HEK293T ELG1-luciferase reporter, luminescence, 16 h; DNA damage induced by 5-fluorouridine; Potency, µM (top dose mostly 46.1 µM), hits mostly inhibitors; 330,000 compounds, 2.3% hits; AID 504467; note: nearly all actives have a fitted effect of over 55% in size
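DMSO vehicle served as the neutral condition. Each well held 2,000 cells given 5-fluorouridine plus compound; after 16 hr at 37 °C/5% CO2, ONE-Glo was added and luciferase measured 30 min later.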
A number is an active result; 0 = inactive; ? = inconclusive; - = no result shown; ! = not confirmed by another sample. Unless noted, calls come from the whole dose curve; as a rule, active = well fitted curve in the direction sought with a large enough effect; inconclusive = small, poorly fitted or top-dose-only effect, or another doubt; inactive = no such curve, though single readings can be large; an effect the other way counts as inactive or inconclusive.

SMILES	IL-1B inflam inh	Giardia kill	TDP1 inh	DT40 TDP1 no CPT	DT40 TDP1 CPT	ELG1 repair inh
COc1ccc(C(=O)NCCn2cc(SCc3c(F)cccc3Cl)c3ccccc32)cc1	-	-	0	?	?	-
O=C(c1ccc(CSc2nc3ccncc3n2Cc2cccc(F)c2)cc1)N1CCCCC1	-	-	0	21µM	?	-
CCc1ccccc1Nc1sc(C(=O)c2cccc(OC)c2)c(N)c1S(=O)(=O)c1ccccc1	-	-	0	?	?	-
CCOC(=O)c1nn2c(C(F)(F)F)cc(-c3ccc(OC)cc3)nc2c1Br	0	0	-	?	?	0
N#CCC(=O)N/N=C/c1cn(Cc2ccc(Cl)c(Cl)c2)c2ccccc12	0	0	0	?	0	0
CC(C)(C)OC(=O)Cc1nnc(-c2nc3ccccc3[nH]2)s1	-	-	0	-	-	-
COc1ccc(CCNC(=O)c2nc(SCc3ccc(C)cc3)ncc2Cl)cc1OC	-	-	0	10µM	12µM	-
O=C(CSc1nc(Nc2ccccc2)nc(N2CCOCC2)n1)Nc1cccc([N+](=O)[O-])c1	?	0	0	?	?	20.6µM
CCOc1ccc(-n2cc(C(=O)N3CCC(C)CC3)c3cc(OC)c(OC)cc3c2=O)cc1	0	0	0	15µM	16µM	0
CCOc1ccc(S(=O)(=O)NC(C)C)cc1C(N)=O	0	0	0	0	0	0
COc1ccc(/C=C/C(=O)c2ccccc2)cc1COc1ccc(F)cc1	-52.4	0	0	20.6µM	?	0
CCOc1ccccc1N1CCN(C(=S)NC(=O)C23CC4CC(CC(C4)C2)C3)CC1	0	0	0	16µM	18µM	0
CCC(=O)Nc1ccc2c(c1)OC[C@@H](C)NC[C@@H](C)[C@@H](OC)CN(C)C2=O	0	-	-	0	0	-
CCOC(=O)C1CCN(c2c(C(=O)c3ccccc3)cnc3ccc(CC)cc23)CC1	0	0	0	18µM	?	0
COc1ccc(Nc2nc(-c3ccc(OC)cc3)cs2)cc1	?	0	0	0	0	?
O=C(O)Cc1sc(N/N=C\c2ccccc2)nc1-c1ccccc1	0	0	0	23µM	0	0
COc1ccc(CNC(=O)/C=C/c2ccc(S(=O)(=O)NCc3ccco3)cc2)cc1OC	0	0	0	26µM	?	?
CC(=O)c1ccc(NC(=O)CSc2nc(N3CCOCC3)nc(N3CCOCC3)n2)cc1	0	0	0	0	0	?
CCOc1ccc(-n2cc(C(=O)Nc3cccc(C)n3)c3cc(OC)c(OC)cc3c2=O)cc1	0	0	-	26µM	?	-
Cc1ccc(Cc2ccc(C(=O)NNC(N)=S)o2)cc1	0	0	0	0	0	0
Cc1[nH]n(-c2ccccc2)c(=O)c1/C=N/N1C(=O)c2ccc3c4c(ccc(c24)C1=O)CC3	-88	0	0	18µM	?	0
CCOC(=O)c1c(NC(=O)C(Sc2ccccc2)c2ccccc2)sc(C(=O)N(C)C)c1C (stereo not given)	0	0	0	16µM	?	?
Cc1cc(Nc2ccccc2C(=O)O)n(-c2ccc([N+](=O)[O-])cc2)n1	0	0	0	0	0	0
C=CCNC1=C2C[C@@H](C)C[C@H](OC)[C@H](O)[C@@H](C)/C=C(\C)[C@H](OC(N)=O)[C@@H](OC)/C=C\C=C(/C)C(=O)NC(=CC1=O)C2=O	-	-	0	0.376µM	1.06µM	-
CCCOc1ccc(-c2nnn(CC(=O)c3c[nH]c4ccccc34)n2)cc1	0	0	0	0	0	0
SMILES	IL-1B inflam inh	Giardia kill	TDP1 inh	DT40 TDP1 no CPT	DT40 TDP1 CPT	ELG1 repair inh
COc1ccc(OC)c(C2CC(=O)Oc3c2c(=O)n(C)c2ccccc32)c1 (stereo not given)	-	-	0	0	0	-
CCOc1ccc(OCC)c(NC(=O)CN2CCN(C(=O)c3ccco3)CC2)c1	0	0	0	?	?	0
CC(C)(C)c1ccc(-c2nnc(SCC(=O)NCC3CCCO3)n2N)cc1 (stereo not given)	0	0	0	0	0	?
Cc1cc(C)c2nc(-c3ccccn3)cc(C(=O)Nc3ccc(S(=O)(=O)Nc4onc(C)c4C)cc3)c2c1	0	0	40µM	?	0	0
CCCNC(=O)C1(C)CCCN(C(=O)Cc2ccc(OC)cc2)C1 (stereo not given)	0	-	-	0	0	-
CCCCNC(=O)C1(NC(=O)Nc2ccc(C)cc2)CCCCC1	0	0	0	?	7.3µM	0
CCOC(=O)c1c(S(=O)(=O)N2CCCC(C(=O)NCc3ccccc3Cl)C2)c(C)n(C)c1C (stereo not given)	-	-	0	0	0	-
OCC[C@@H]1C[C@H](O)[C@@H](O)[C@]2(Cc3ccccc3O2)O1	0	0	-	0	?	0
CC(C)NC(=O)/C(=C/c1cn(-c2ccccc2)nc1-c1cccc([N+](=O)[O-])c1)NC(=O)c1ccccc1	0	0	0	?	0	0
CC(=O)Nc1cccc(C(=O)NNC(=O)c2n[nH]c(=O)c3ccccc23)c1	0	0	0	0	0	0
O=[N+]([O-])c1cccc(S(=O)(=O)c2ccc(N3CCCCC3)c([N+](=O)[O-])c2)c1	0	0	0	26µM	?	?

Screening results from PubChem.
